The entries come from a sample that favours hits as a whole.
CBX7 inh: CBX7 chromodomain binding inhibitors, primary screen, biochemical, AlphaScreen; normalised signal (fraction of DMSO) (test concentration not listed); hit rate 1.1% among 66,000; AlphaScreen His6-CBX7 / biotin-H3K27me3 peptide binding; hits give low values; in the data active = normalised signal below about 0.5
Target sequence (O95931 whole entry, looked up): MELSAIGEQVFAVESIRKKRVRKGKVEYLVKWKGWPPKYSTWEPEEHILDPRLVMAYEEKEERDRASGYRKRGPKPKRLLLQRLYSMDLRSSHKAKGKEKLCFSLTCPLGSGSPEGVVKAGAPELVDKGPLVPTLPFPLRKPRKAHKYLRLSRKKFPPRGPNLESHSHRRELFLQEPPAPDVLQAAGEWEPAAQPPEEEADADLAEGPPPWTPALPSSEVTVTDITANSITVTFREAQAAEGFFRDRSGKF
* = called active by the depositor; ! = not confirmed by another sample.

SMILES	CBX7 inh
COc1ccc(OCc2nc(C#N)c(N3CCCC3)o2)cc1	0.86
Cc1nc2c(-c3ccccc3)c(C)nn2c(C)c1CCC(=O)NC1CCCCC1	1.1
O=C(CSc1nnc(-c2cccnc2)o1)Nc1ccc(Br)cc1	1
CCCCn1cnc2cc(NCc3cccc(OC)c3OC)ccc21	0.54
CCOc1ccc(N2C(=O)CC(N3CCN(c4ccccc4Cl)CC3)C2=O)cc1 (stereo not drawn)	1.1
O=C(Nc1ccc2oc(-c3ccccc3Cl)nc2c1)c1cncc(Br)c1	1
CCCOc1ccc(C(=O)NCCN2CCCCC2)c(O)c1	1
Cc1ccccc1CN1C(=O)C(C(C)C(=O)NCCC(C)C)Sc2ccccc21 (stereo not drawn)	1
CCCCN(CCCC)S(=O)(=O)c1ccc(C(=O)Nc2nc(-c3ccncc3)cs2)cc1	1
COC(=O)c1c[nH]n2c(=O)c(Cc3cc(C)ccc3C)c(C)nc12	1.3
Cc1ccc(S(=O)(=O)N2CCN(c3ccc4nnc(-c5ccccc5)n4n3)CC2)cc1	0.7
COc1ccc(CN2C(=O)c3cccnc3C2Nc2cc(Cl)ccc2C)cc1 (stereo not drawn)	0.91
Cc1cc(C)n(-c2nc3ccccc3nc2Nc2ccc(N3CCCCC3)cc2)n1	0.42*
COc1ccc(Oc2cc([N+](=O)[O-])cc3c2C(=O)Nc2cc(Cl)ccc2O3)cc1	0.42*
COC(=O)c1c[nH]n2c(NC3CCCC3)c(-c3ccc(F)cc3)nc12	0.28*
COc1ccc(-c2nnc(NC(=O)c3ccc(S(=O)(=O)N(C)C4CCCCC4)cc3)o2)cc1	0.92
CCCCSc1oc(-c2ccccc2)nc1S(=O)(=O)c1ccc(C)cc1	0.95
COc1ccc(-c2cn(-c3ccc(F)cc3)c(SCC(=O)Nc3cc(F)ccc3F)n2)cc1OC	0.88
O=C(Nc1nnc(-c2cccs2)o1)c1ccc(S(=O)(=O)N2CCOCC2)cc1	0.71
N#Cc1nc(COc2ccc(Br)cc2)oc1N1CCCCCC1	0.42*
O=C(Nc1ccc2c(c1)OCO2)C(c1ccccc1)N(CCO)Cc1ccccc1 (stereo not drawn)	0.85
COc1ccc(Nc2cc(C(=O)NCCCN(C)Cc3ccccc3)c3ccccc3n2)cc1OC	0.44*
CC(NC(=O)CCc1cn(Cc2ccccc2)c2ccccc12)c1ccccc1 (stereo not drawn)	0.97
O=C(NCCCn1ccnc1)C(=O)Nc1cccc(C(F)(F)F)c1	0.99
Fc1ccc(-c2csc(Nc3ccc4c(c3)OCO4)n2)cc1	0.38*!
SMILES	CBX7 inh
COc1ccc(Cn2c(CCC(=O)NCCc3ccccc3)nc3cccnc32)cc1	0.96
O=C(CC1(CC2=NS(=O)(=O)c3ccccc3N2)CCCC1)NCc1ccccc1Cl	0.81
CCCOc1ccc(C2C(=O)N(C3CCCCCC3)CC(=O)N2Cc2ccccc2)cc1OC (stereo not drawn)	1.5
c1cncc(-c2nnc3ccc4ccccc4n23)c1	0.36*
CC(=O)Nc1ccc(NC(=O)Cn2cnc3c(nnn3Cc3ccc(C)cc3)c2=O)cc1	0.96
Cc1nc2ccc(S(=O)(=O)NC(C(=O)Nc3ncccc3C)C(C)C)cc2s1 (stereo not drawn)	0.97
COc1ccc(S(=O)(=O)CCc2nnc(NC(=O)c3ccccc3Cl)s2)cc1	1
CC(C)n1cnc2cc(NCc3nc4ccccc4n3C)ccc21	0.87
COc1ccc(CN2C(=O)c3cccnc3C2Nc2ccc(C)cc2)cc1 (stereo not drawn)	0.5
Cc1ccc(-c2nn(CCC(=O)Nc3ccccc3C)c(=O)c3ccccc23)cc1	0.98
CC(C)c1ccc(NC(=O)C(c2ccc3c(c2)OCO3)N2CCc3ccccc32)cc1 (stereo not drawn)	0.66
Cc1ccccc1Nc1nc(-c2c(C)nc3ccccn23)cs1	0.88
Cc1ccc(CNC(=O)C2CCCN(Cc3nc(-c4ccccc4C)oc3C)C2)cc1 (stereo not drawn)	0.99
O=C1CC(NCCN2CCOCC2)C(=O)N1c1ccc(Br)cc1 (stereo not drawn)	0.46*
CC1CN(S(=O)(=O)c2ccc(C(=O)Nc3nnc(C4CC4)o3)cc2)CC(C)O1 (stereo not drawn)	0.64
CC(=O)Nc1nc(C)c(-c2csc(Nc3ccccc3)n2)s1	0.51
CC(CCc1ccccc1)NC(=O)CN1CCN(Cc2ccc(F)cc2Cl)C1=O (stereo not drawn)	0.92
COc1cccc(C(=O)Nc2ccc3nc(N4CCN(C)CC4)cc(C)c3c2)c1	1
COc1ccc(Cl)cc1N1CC(c2nc3ccccc3n2Cc2ccccc2F)CC1=O (stereo not drawn)	0.94
COc1ccc(-n2cnc3cc(NCc4cccc(OC)c4OC)ccc32)cc1	0.2*
COc1ccccc1C(=O)NCCc1c(C)[nH]c2ccc(OCc3ccccc3)cc12	0.44*
COc1cc(C)c(S(=O)(=O)NCCc2c(C)[nH]c3ccc(F)cc23)cc1C	0.95
COc1ccc(Nc2nc(-c3ccc(Cl)c(Cl)c3)cs2)cc1	0.78
CCc1ccc(NC(=O)N(CCN2CCOCC2)Cc2ccc3c(c2)CCCN3CC)cc1	0.57
O=C(CN1C(=O)c2ccccc2C1=O)Nc1nc(-c2ccc3c(c2)OCO3)cs1	1.1
SMILES	CBX7 inh
COc1ccc(-c2c(C)nn3c(NCc4ccc(F)cc4)cc(C)nc23)cc1OC	0.89
Cc1cc(OCC(=O)Nc2ccc3oc(-c4ccccc4Br)nc3c2)cc(C)c1Cl	1.1
CC(=O)c1cccc(Nc2nc(-c3ccccn3)cs2)c1	0.38*
COc1ccc(NC(=O)c2cc(C(C)C)on2)cc1	0.99
O=C(Nc1nnc(-c2ccccc2)s1)c1ccc(S(=O)(=O)N2CCOCC2)cc1	1
CCC(=O)N1CCc2cc(S(=O)(=O)NCCCN3CCC(C)CC3)ccc21	1.1
Cc1nc2cc(C(=O)NCC3CCCO3)ccc2n1-c1cccc(F)c1 (stereo not drawn)	1
Cc1c(Cl)cccc1NC(=O)c1ccc2c(c1)N(Cc1ccc(F)cc1)C(=O)CS2=O (stereo not drawn)	1
O=C(CC1Sc2ccccc2NC1=O)Nc1ccc(F)cc1F (stereo not drawn)	1.1
N#Cc1nc(COc2ccc(Cl)cc2)oc1N1CCN(Cc2ccccc2)CC1	0.71
Clc1ccc(-c2csc(Nc3ccc4ccccc4c3)n2)cc1Cl	0.59
O=C(Nc1ncn[nH]1)c1ccccc1O	0.17*
COc1ccc(CN2C(=O)c3cccnc3C2Nc2ccc(OC)cc2)cc1 (stereo not drawn)	0.017*
COCCNC(=O)C(C)N1C(=O)COc2ccc(C)cc21 (stereo not drawn)	1.1
CCCn1c(=O)c(C(=O)NCc2cccnc2)c(O)c2ccccc21	0.96
Cn1cc(CCCC(=O)NCCc2ccccc2)c2ccccc21	0.86
Cc1ccc(-c2noc(CCC(=O)NCCc3cccc(C)c3)n2)cc1	1
COc1ccc(-c2nc3cc(NC(=O)c4ccccc4F)ccc3o2)cc1	1.1
Cc1ccccc1Nc1c(-c2ccccc2)nc2ccc(Br)cn12	1
Cc1ccc(S(=O)(=O)Nc2c(C)nc3nc[nH]n3c2=O)cc1C	1
CCN(CC)S(=O)(=O)c1ccc(C(=O)Nc2nnc(C3CC3)o2)cc1	0.003*
CCc1nnc(NC(=O)c2ccc(S(=O)(=O)N3CCCCC3CC)cc2)o1 (stereo not drawn)	0.59

Screening results from PubChem BioAssay.
